{
  "source": "the supplement of paper PMC7695840",
  "data": [
    {"test_system": "Staphylococcus aureus MW2 delta-mecA (mecA-)", "experiment": "normalized GFP fluorescence (growth of mecA- strain) (fraction of control range); higher = more growth of mecA- strain", "settings": "compound concentration: 150 uM; cefoxitin: subinhibitory; fluorescent label: GFP", "how_it_was_run": "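In 1536-well plates holding 150 μM compound (1.5% DMSO), a 1:1 mix of pre-induced S. aureus MW2 cells was added at 5 µL/well, in one replicate. One strain carried the gene and DsRed, the other lacked the gene and carried GFP, and the LB held a subinhibitory antibiotic dose chosen daily. Plates stood unshaken for 20 h at 37 °C, 90% humidity, before DsRed (540/590) and GFP (485/520) readings, which were scaled per plate to single-strain control medians, with plates high in untreated ratio and rows above DsRed/GFP 10 dropped.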", "values": [
      {"smiles": "CC(C)(O)c1ccccc1CC[C@@H](SCC1(CC(=O)O)CC1)c1cccc(/C=C/c2ccc3ccc(Cl)cc3n2)c1", "normalized GFP fluorescence": -0.0136},
      {"smiles": "C[C@H](NCc1ccc(OCc2cccc(F)c2)cc1)C(N)=O", "normalized GFP fluorescence": 0.957},
      {"smiles": "CNC[C@H](O)[C@@H](O)[C@H](O)[C@H](O)CO", "note": "[Meglumine]", "normalized GFP fluorescence": 0.21},
      {"smiles": "CN1C2=CC(=O)/C(=N\\NC(N)=O)C=C2CC1S(=O)(=O)O", "note": "(stereo unspecified) [Carbazochrome sodium sulfonate]", "normalized GFP fluorescence": 0.171},
      {"smiles": "NNc1nncc2ccccc12", "normalized GFP fluorescence": 0.383},
      {"smiles": "CS(=O)(=O)OCCCCOS(C)(=O)=O", "normalized GFP fluorescence": 0.346},
      {"smiles": "COCCOC(=O)C1=C(C)NC(C)=C(C(=O)OC(C)C)C1c1cccc([N+](=O)[O-])c1", "note": "(stereo unspecified)", "normalized GFP fluorescence": 0.032},
      {"smiles": "CN(C)CCCN1c2ccccc2Sc2ccccc21", "normalized GFP fluorescence": -0.00898},
      {"smiles": "CC[C@@H]([C@H](C)O)n1ncn(-c2ccc(N3CCN(c4ccc(OC[C@@H]5CO[C@@](Cn6cncn6)(c6ccc(F)cc6F)C5)cc4)CC3)cc2)c1=O", "note": "[Posaconazole]", "normalized GFP fluorescence": 0.833},
      {"smiles": "O=C(Nc1cccc2c(=O)cc(-c3nnn[nH]3)oc12)c1ccc(OCCCCc2ccccc2)cc1", "note": "[Pranlukast]", "normalized GFP fluorescence": 0.0957},
      {"smiles": "O=C(O)c1cc(-c2ccc(F)cc2F)ccc1O", "normalized GFP fluorescence": 0.0802},
      {"smiles": "O=C(c1ccc(OCCN2CCCCC2)cc1)c1c(-c2ccc(O)cc2)sc2cc(O)ccc12", "normalized GFP fluorescence": -0.00866},
      {"smiles": "CN(C)CCc1c[nH]c2ccc(CS(=O)(=O)N3CCCC3)cc12", "normalized GFP fluorescence": 0.546},
      {"smiles": "NC(=O)OCC(COC(N)=O)c1ccccc1", "note": "[Felbamate]", "normalized GFP fluorescence": 0.382},
      {"smiles": "Nc1nc(N)c2nc(-c3ccccc3)c(N)nc2n1", "normalized GFP fluorescence": 0.0839},
      {"smiles": "N[C@@H](Cc1c[nH]c2ccccc12)C(=O)O", "normalized GFP fluorescence": 0.368}
    ]}
  ]
}
